Experimental data from PubChem BioAssay.
The source made the active and inactive calls.

Experiment: budding yeast growth modifiers under rapamycin – strain BY4716, OD600, 96 h, primary screen (AID 1091); note: test concentration not given here
Conditions: S. cerevisiae BY4716 + rapamycin, higher = more signal, called active from +8 up or from −8 down

z-score, inactive:
CC(C)=NO[C@H](C)c1cn([C@H](CO)Cc2ccccc2)nn1 0.245
CCOC(=O)[C@H](CC(C)C)NC(=O)CCC1CC(OC(=O)NCc2cccc3ccccc23)CC2(CCCC(COC(=O)NCCOc3ccccc3)O2)O1 (stereo not given in full) 0.231
O=C1C[C@@H](O)[C@@H](O)[C@@H]2[C@@H]3C(=O)N(C[C@@H]4CCCO4)C(=O)[C@@H]3CC[C@@H]12 -0.404
CCOC(=O)[C@H](CC(C)C)NC(=O)CCC1CC(OC(=O)NCc2cccc3ccccc23)CC2(CCCC(COC(=O)NCCc3ccc(Cl)cc3)O2)O1 (stereo not given in full) -0.164
CO[C@H]1COC(=O)CC=C[C@@H](C)[C@H](NS(=O)(=O)c2ccc(C)cc2)COC(=O)CCC[C@@H]1C -0.726
CO[C@H]1COC(=O)[C@H](C)NC(=O)CC=C[C@@H](C)[C@H](OC)COC(=O)[C@@H](OCc2ccccc2)C=C[C@@H]1C -0.118
CCCNC(=O)OC[C@H]1O[C@H](CCON=C(C)CCN2CCCc3nc(C)c(C)cc32)C=C[C@@H]1Oc1ccc(OC)cc1 -0.0042
C#CCCCON=C1C[C@@H](O)[C@@H](O)[C@@H]2[C@@H]3C(=O)N(CC)C(=O)[C@@H]3CC[C@@H]12 1.25
COC(=O)[C@H](C)NC(=O)CCC1CC(OC(=O)NCc2ccc3c(c2)OCO3)CC2(CCCC(COC(=O)NCC3CCCCC3)O2)O1 (stereo not given in full) 1.45
CO[C@H]1COC(=O)CC=C[C@@H](C)[C@H](OC)COC(=O)[C@@H]2CCCN2C(=O)CC=C[C@@H]1C -0.202
